Measured values as given in PubChem BioAssay (NCATS).
Records with an inconclusive call do not appear. Where a call stands in place of a potency, no number is given. Active and inactive are the calls of the source. Calls come from the whole dose curve; as a rule, active = well fitted inhibition curve with a large enough effect; inconclusive = small, poorly fitted or top-dose-only effect; inactive = no such curve, though single readings can be large or run the other way.

biological target: Cytochrome P450 3A7 (Homo sapiens) (UniProt P24462); test: Cytochrome P450 family 3 subfamily A member 7 (CYP3A7) small molecule antagonists: luciferase biochemical qHTS assay (AID 1963596); conditions: P450-Glo CYP3A7 enzyme luminescence, 1 h; series mostly up to 57.4 µM; note: nearly all actives have a fitted effect of over 40% in size
Outline: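 Biochemical CYP3A7 activity measured with P450-Glo system: luciferin formed from proluciferin substrate in NADPH-driven reaction (1 h, room temperature) after 10 min compound preincubation. Signal in relative luminescence units.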

Cytochrome P450 3A7 (Homo sapiens), sequence (P24462 whole entry, looked up): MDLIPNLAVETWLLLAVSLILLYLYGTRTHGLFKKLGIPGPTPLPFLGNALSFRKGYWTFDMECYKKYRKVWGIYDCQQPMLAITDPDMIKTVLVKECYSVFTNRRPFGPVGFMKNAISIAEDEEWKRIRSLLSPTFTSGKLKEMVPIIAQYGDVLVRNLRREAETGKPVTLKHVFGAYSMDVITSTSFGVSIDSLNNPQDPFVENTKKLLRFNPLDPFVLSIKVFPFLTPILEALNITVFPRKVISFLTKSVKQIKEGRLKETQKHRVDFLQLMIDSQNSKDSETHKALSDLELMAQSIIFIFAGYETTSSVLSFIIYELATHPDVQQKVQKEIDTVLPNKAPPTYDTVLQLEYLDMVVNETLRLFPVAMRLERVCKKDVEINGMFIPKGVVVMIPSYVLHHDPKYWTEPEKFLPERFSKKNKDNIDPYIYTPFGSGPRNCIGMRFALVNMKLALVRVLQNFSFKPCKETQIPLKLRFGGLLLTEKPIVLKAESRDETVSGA

SMILES	Potency
O=C(CO)[C@@H](O)[C@H](O)[C@@H](O)C(=O)O	inactive
CC1(C)OC[C@H](NC(=O)Nc2ccc(Br)cc2Br)[C@H](c2ccccc2)O1	inactive
Cc1ccc(C2=Nc3ccccc3N(CC(=O)Nc3ccccc3F)C(=O)C2)cc1C	inactive
S=C=Nc1ccc(N=C=S)cc1	inactive
COc1cc(Cc2cnc(N)nc2N)c(C(C)C)cc1OC	inactive
OC1CCC(Nc2ncc3nc(Nc4c(F)cc(F)cc4F)n([C@H]4CCOC4)c3n2)CC1 (stereo not given in full)	inactive
Cc1cc(OCc2nc(-c3ccccc3Cl)cs2)ccc1OCC(=O)O	inactive
C/C=C/C=C/C(=O)O	inactive
COc1ccc(C(=O)NC(c2ccc(Cl)cc2)c2cc(Cl)c3cccnc3c2O)cc1 (stereo not given)	inactive
Cn1nc(-c2ccc(C(F)(F)F)cc2)nc2c(=O)n(C)c(=O)nc1-2	inactive
CCOC(=O)c1csc(-n2nc(-c3ccc(F)c(F)c3)c(Cc3ccc(S(N)(=O)=O)cc3)c2N)n1	inactive
C=Cc1ccccc1	inactive
COc1ccc(-c2n[nH]c3c2cnc2cc(OC)c(OC)cc23)cc1	inactive
Cn1c(=O)c2c(nc(CN3CCN(C(=O)C4CC4)CC3)n2Cc2cccc(F)c2)n(C)c1=O	inactive
CNC(=O)COC(=O)N1CCC(CCc2ccc(Cl)cc2)CC1	inactive
O=c1[nH]ccc2cc(OC3CCNCC3)ccc12	inactive
CC(C)=CCC/C(C)=C/CC/C(C)=C/CC/C=C(\C)CC/C=C(\C)CCC=C(C)C	inactive
COc1ccc(NC(=O)c2ccc(-c3ccc(C(=N)N)cc3C)cc2)cc1N1CCN(C)CC1	inactive
CC1=CC(O)=NS(=O)(=O)O1	inactive
CC1(O)CCC(C(C)(C)O)CC1 (stereo not given)	inactive

SMILES	Potency
COC(=O)[C@H](Cc1cccc(C(=N)N)c1)[C@@H](C)NC(=O)c1ccc(-c2cc[n+]([O-])cc2)cc1	inactive
COC(=O)c1c(-c2ccc(Cl)cc2)noc1N1CCN(c2ccccc2OC)CC1	inactive
C=C(C)Cn1c(SCC(=O)c2cccs2)nc2sc3c(c2c1=O)CCCC3	inactive
CCc1ccc(C2=CC(c3c(F)cccc3Cl)n3c(nc4ccccc43)N2)cc1 (stereo not given)	inactive
CC(C)[C@H](N)C(=O)O	inactive
COc1ccc(C=CC(=O)O)cc1	inactive
O=C(O)c1ccc(Cc2c(-c3cccc(-c4ccccc4)c3)[nH]n(-c3nc(C(=O)O)cs3)c2=O)cc1	inactive
CC(C)C[C@H](NC(=O)CNC(=O)[C@H](Cc1ccc(O)cc1)NC(=O)[C@H](CO)NC(=O)[C@H](Cc1c[nH]c2ccccc12)NC(=O)[C@H](Cc1cnc[nH]1)NC(=O)[C@@H]1CCC(=O)N1)C(=O)N[C@@H](CCCN=C(N)N)C(=O)N1CCC[C@H]1C(=O)NCC(N)=O (stereo in doubt)	inactive
Cc1ccc(Cn2c(SCc3ccc(C(=O)N4CCCCCC4)cc3)nc3ccncc32)cc1	inactive
CCCCc1c(-c2ccc(OC)cc2)[nH]c2nccnc12	inactive
C[C@H](NCCc1ccc(O)cc1)[C@H](O)c1ccc(O)cc1	inactive
On1ncc(C2CCNCC2)c1-c1cccc(-c2ccccc2)c1	inactive
Cn1c(=O)n(-c2ccc(C(C)(C)C#N)cc2)c2c3cc(C#Cc4cccnc4)ccc3ncc21	inactive
C[C@@H]1CN(Cc2ccccc2)C[C@H]1c1nc2c(cnn2C2CCOCC2)c(=O)[nH]1	inactive
CCc1ccccc1OC[C@@H](O)CN[C@H]1CCCc2ccccc21	inactive
NC(=O)c1cccc2cn(-c3ccc(C4CCCNC4)cc3)nc12 (stereo not given)	inactive
O=C(Nc1cccc(C2=NCCN2)c1)Nc1cccc(C2=NCCN2)c1	inactive
Nc1c(CC(=O)O)cccc1C(=O)c1ccccc1	inactive
COC(C)=O	inactive
O=C1C(c2[nH]c3ccc(S(=O)(=O)O)cc3c2O)=Nc2ccc(S(=O)(=O)O)cc21	inactive
